Compounds with a hit are over-represented: about 7.4% of the library has one in this group of screens.
FLuc counter = inhibits or activates purified firefly luciferase, miR-21 counter-screen. P08659. purified FLuc, Km substrates, luminescence inhibition. Potency, µM (doses to about 57.5 µM), without a hit: at the top dose activity change, negative = inhibition, usual class: inhibitors. 6.9% of 360,000 active. AID 588342;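 further: plate controls were vehicle for no effect and reference inhibitor for full effect; nearly all actives have a fitted effect of over 55% in size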
Target sequence (P08659 whole entry, looked up): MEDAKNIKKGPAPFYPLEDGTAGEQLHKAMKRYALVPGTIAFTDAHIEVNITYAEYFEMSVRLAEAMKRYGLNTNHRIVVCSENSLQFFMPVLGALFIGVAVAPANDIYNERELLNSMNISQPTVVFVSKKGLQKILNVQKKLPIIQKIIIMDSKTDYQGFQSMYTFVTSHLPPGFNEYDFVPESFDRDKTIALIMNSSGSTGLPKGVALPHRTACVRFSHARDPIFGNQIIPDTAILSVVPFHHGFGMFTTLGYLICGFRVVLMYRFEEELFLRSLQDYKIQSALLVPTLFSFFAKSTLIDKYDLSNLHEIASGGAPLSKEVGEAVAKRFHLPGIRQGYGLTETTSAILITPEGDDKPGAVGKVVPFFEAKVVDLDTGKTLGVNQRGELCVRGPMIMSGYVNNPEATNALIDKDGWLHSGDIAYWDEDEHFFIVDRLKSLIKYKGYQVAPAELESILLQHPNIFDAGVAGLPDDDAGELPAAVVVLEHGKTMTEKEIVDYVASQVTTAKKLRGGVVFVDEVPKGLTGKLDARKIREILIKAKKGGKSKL
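Biochemical qHTS of compounds, final roughly 60 µM downward over six points, against 10 nM purified firefly luciferase using Km concentrations of substrates (10 uM D-luciferin, 10 uM ATP) in Tris acetate pH 7.5 buffer; luminescence output.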
Rab9 promoter act = activates the Rab9 promoter; 2.8% of 320,000 active; Huh7 Rab9 promoter-luciferase reporter, luminescence, 24 h; Potency, µM (top dose mostly 9.22 µM), for inactives: top-dose activation, negative = inhibition, most hits filed as activators; AID 485297; further: % of control where 0% means no effect; nearly all actives have a fitted effect of over 60% in size
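Luminescence from Amplite-detected luciferase (10 minutes, ambient) reports Rab9 promoter activation. Before that, stable Rab9-luciferase Huh7 cells (1500/well, reduced-serum OP-MEM I plus 10% FBS) were exposed to compound for 24 hours at 37C.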
p53 reactivator = restores transcriptional activity of mutant p53; H1299 p53-A138V BP100-luciferase reporter, luminescence, 24 h; Potency, µM (highest dose often 92.2 µM), without a hit: at the highest dose activity change, positive = activation, most hits filed as activators; 0.063% of 320,000 active; AID 504706; further: % of control where 0% means no effect; nearly all actives have a fitted effect of over 45% in size
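p53-null H1299 cells stably carrying temperature-sensitive p53-A138V and a BP100-luciferase reporter were pinned with compounds (4-point, 1:5 series) and held 24 hrs at 37 deg C. Luminescence was read 10 min after detection reagent.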
NPC1 prom act = NPC1 promoter activation. Huh7 NPC1 promoter luciferase reporter, 24 h. Potency, µM (top dose mostly 9.22 µM), for the others: at the top dose activation, hits mostly activators. 2.4% of 320,000 active; further: % of control where 0% means no effect; nearly all actives have a fitted effect of over 60% in size
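Cells: Huh7 expressing luciferase under the NPC1 promoter, 1500/well. Seeded 2 h, compound added, incubated 24 h at 37 °C. Luciferase reagent, 10 min ambient, then luminescence.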
SMN2 splice up = enhancers of SMN2 splice variant expression. HEK293 SMN2-luciferase splicing reporter, luminescence, 30-36 h. Potency, µM (doses to about 46.1 µM), inactives show at the highest dose activity change, positive = activation, hits mostly activators. 2.8% of 210,000 active. AID 1458; further: % of control where 0% means no effect; nearly all actives have a fitted effect of over 55% in size
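HEK293 cells carry an SMN2 minigene-luciferase reporter in which exon 7 inclusion puts luciferase in frame. Cells were seeded at 2000 cells/well, attached for 10-12 hours, then exposed to compounds for 30-36 hours at 37C before ONE-Glo luminescence.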
ELG1 genotox = genotoxicity induction in ELG1-luciferase HEK293T cells; HEK293T ELG1-luciferase reporter, luminescence, 16 h; Potency, µM (titrated, usually from 46 µM), for inactives: at the highest dose activity change, positive = activation, actives largely listed as activators; 1.3% of 330,000 active; AID 504466; further: % of control where 0% means no effect; nearly all actives have a fitted effect of over 60% in size
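Step 1: seed 2,000 HEK293T ELG1-luciferase cells per well. Step 2: add compound or DMSO, incubate 16 hr at 37 °C. Step 3: ONE-Glo, 30 min at room temperature, read luminescence.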
* hit, by the source's call; ? = inconclusive; nt = no result given; [ ] = dose if it differs, or a comment. The call rests on the fitted dose curve; in most records, active means well fitted curve in the direction sought with a large enough effect; inconclusive means small, poorly fitted or top-dose-only effect, or another doubt; inactive means no such curve, though single readings can be large; an effect the other way counts as inactive or inconclusive. Potency means the concentration at half of the fitted maximal effect.

SMILES	FLuc counter	Rab9 promoter act	p53 reactivator	NPC1 prom act	SMN2 splice up	ELG1 genotox
Cc1ccc(-c2noc(CSc3ccccc3)n2)cc1	2.1µM*	1.8µM*	?	1.8µM*	?	7.3µM*
Cc1cc(C)nc(Nc2n[nH]c(-c3ccccc3Cl)n2)n1	6.7µM*	?	-2%	?	14µM*	?
CC12COC3(C(=O)Nc4ccccc4)CC1CCC32C (centres undefined)	-2%	0%	-2%	-6%	nt	0%
COc1ccccc1N=c1scc(-c2ccc(S(=O)(=O)N3CCCC3)cc2)n1C	-8%	nt	nt	nt	-29%	nt
O=[N+]([O-])c1cccc(-c2csc(Nc3ccccc3)n2)c1	13µM*	?	27%	4%	nt	3%
COc1ccc(CC(=O)NCc2nnc(SCC(=O)Nc3cccc(F)c3)n2C)cc1	15µM*	-8%	-3%	0%	5%	0%
CC[C@@]12CCCN3CCc4c(n(c5ccccc45)C(=O)C1)[C@H]32	nt	nt	nt	nt	-1%[9.22 µM]	nt
COc1ccc(C(=O)CSc2nnc3ccccn23)cc1OC	1%	18%	3%	7%	-15%	?
Cc1ccc2oc(=O)c3cc(C(=O)N(Cc4ccccc4)C(C)C)sc3c2c1	5%	nt	nt	nt	-4%	nt
CC(C)(C)C(=O)N1CCN(c2nc3ccc(Cl)cc3s2)CC1	11µM*	?	10%	2µM*	nt	?
N[C@H](C(=O)O)[C@H](Cc1ccccc1)C(=O)O	nt	11%[46.1 µM]	nt	2%[46.1 µM]	nt	nt
CC(C)(C)c1ccc(C(=O)Nc2cccnc2)cc1	2.7µM*	4µM*	nt	2.8µM*	nt	2.3µM*
CCc1ccc(Nc2oc(C)cc(=O)c2C(C)=O)cc1	19µM*	16%	?	23%	-10%	15%
CCCCc1ccc(-c2ccc(C)cc2O)nc1	0.43µM*	0.63µM*	?	0.5µM*	22µM*	1.5µM*
O=[N+]([O-])c1c(Cl)cc(Cl)cc1Cl	nt	nt	nt	nt	-4%	nt
CCOC(=O)CN1C(=O)CC(c2ccccc2)C1=O (centres undefined)	2%	-7%	nt	-2%	nt	1%
COc1ccccc1N=CC=C1OC(C)(C)C(C)(C)O1	-1%	-1%	13%	-8%	10%	2%
O=C(Nc1cccnc1)c1ccc(C(=O)Nc2cccnc2)cc1	-1%	0%	2%	-2%	nt	0%
Cc1noc(C)c1C(=O)Nc1ccc(N(C)C)cc1	1%	4%	4%	6%	nt	16%
CCCCNc1cnn(-c2ccccc2)c(=O)c1Cl	-17%	?	7%	22%	?	?
CCCN(C(=O)Cn1cnc2onc(-c3ccc(F)cc3)c2c1=O)c1cccc(Cl)c1	-5%	nt	nt	nt	nt	nt
CCCC(=O)N(CCN1CCOCC1)c1nc2cc(C)c(C)cc2s1	-12%	2.2µM*	26%	2.5µM*	nt	?
CC(C(=O)Nc1ccccc1F)N1CCN(S(=O)(=O)c2ccc(C(F)(F)F)cc2)CC1 (centres undefined)	0%	-7%	7%	-2%	nt	-5%
O=C(CS(=O)(=O)c1nc(-c2ccc(Cl)cc2)cn1-c1ccccc1)Nc1cccc(Cl)c1	?	nt	nt	nt	13µM*	nt
CCCCc1ccc(-c2ccc(Br)cc2O)nc1	0.85µM*	0.79µM*	28%	1.4µM*	?	1.3µM*
SMILES	FLuc counter	Rab9 promoter act	p53 reactivator	NPC1 prom act	SMN2 splice up	ELG1 genotox
COc1cccc(/C=C2\N=C3CCCCCN3C2=O)c1	13µM*	2%	?	0%	0%	?
Cc1c(C(=O)NCc2ccccn2)oc2ccccc12	?	?	28%	?	?	15µM*
CCCCn1c(N)c(N(CCOC)C(=O)c2ccc(F)c(S(=O)(=O)N3CCOCC3)c2)c(=O)[nH]c1=O	0%	-1%	1%	0%	nt	-6%
COc1ccc(N=Cc2c(O)c3ccccc3n2C(C)=O)cc1	1.1µM*	?	5%	?	nt	13%
COC(=O)N/N=C\C=C\c1ccc2c(c1)OCO2	15µM*	3.5µM*	2%	4µM*	6%	2%
O=C(c1cc(-c2ccc(Cl)cc2Cl)on1)N1CCCC1	0.43µM*	1µM*	?	0.89µM*	nt	2.9µM*
O=C(CC1C(=O)N(c2ccccc2)C(=O)N1Cc1ccc2c(c1)OCO2)Nc1ccccc1 (centres undefined)	-10%	nt	nt	nt	4%	nt
CC(C)(C)C1CCC(OC(=O)CN2CCCCC2)CC1 (centres undefined)	19µM*	15%	5%	21%	nt	10%
N/C(=N\OC(=O)c1cccs1)c1ccccc1	0.67µM*	?	?	?	?	?
COCCNc1oc(/C=C/c2ccccc2)nc1C#N	11µM*	3.5µM*	11%	?	nt	18µM*
Cc1ccn2c(Nc3ccccc3)c(-c3c[nH]c4ccccc34)nc2c1	-14%	nt	nt	nt	11µM*	nt
Cc1cc(Cl)ccc1OCC(=O)Nc1ccncc1	15µM*	-13%	-8%	-6%	nt	?
CCc1ccc(OCC(=O)NC(=S)Nc2ccc(F)cc2)c(Br)c1	?	-2%	1%	0%	-16%	12%
COc1cc2ccccc2cc1C(=O)Nc1ccc(Br)cn1	?	1.8µM*	nt	1.6µM*	nt	?
Nc1cccnc1Oc1ccccc1F	2%	0%	2%	-4%	nt	-2%
Cc1cc(C)n2nc(-c3ccc(Cl)cc3)nc2n1	15µM*	nt	nt	nt	16µM*	nt
c1ccc(SCc2nc(-c3cccnc3)no2)cc1	11µM*	1.4µM*	?	2µM*	11µM*	3.7µM*
COc1cccc(C(=O)Nc2ccc3c(C)cc(=O)oc3c2)c1	1.9µM*	0.71µM*	27%	1.1µM*	nt	2.3µM*
Cc1ccc(C(=O)Nc2nnc(S(=O)(=O)N3c4ccccc4CC3C)s2)cc1 (centres undefined)	-1%	nt	nt	nt	nt	nt
CCCc1ccc(-c2ccc(C(=O)Oc3ccc(OCC)cc3)cc2)nc1	-19%	nt	nt	nt	4%	nt
COc1ccc(/C=N/Nc2nc(Nc3ccccc3)nc(N3CCCC3)n2)cc1	-10%	4%	2%	5%	-20%	-14%
CCOc1ccc2c(c1)c(=O)c(C(=O)c1ccc(CC)cc1)cn2CC(=O)Nc1ccccc1OC	-4%	nt	nt	nt	-6%	nt
COc1cccc(CNC(=O)C2CCN(S(=O)(=O)c3c(C)noc3/C=C/c3cccs3)CC2)c1	-2%	nt	nt	nt	-2%	nt
